# Measurements published in PubChem BioAssay (NCI).
# This is part of a sample that, as a whole, favours compounds with a hit. Of some 83,000 tested, about 20% had one in any assay.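 Step 1: grow cells in 96-well plates. Step 2: add test compound at a single concentration. Step 3: incubate 48 h. Step 4: record percent growth.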 Unmarked numbers belong to inactive results. The source made the active and inactive calls. The calls were made as follows: active = growth percent below 10; inactive = the rest.
# System: EKVX NSCLC
# Test: NCI-60 one-dose screen, 48 h (100 = growth as untreated, 0 = no growth, -100 = all killed)
# Conditions: 10 µM
row,Compound,growth
1,O=[N+]([O-])c1cc(Cl)cc(Cl)c1O,96%
2,CN(C)CCCSc1ccccc1NC1=C(Cl)C(=O)C(Nc2ccccc2SCCCN(C)C)=C(Cl)C1=O,67.5%
3,CCN(CC)CCOc1cccc2c1C(=O)c1ccccc1C2=O,95.2%
4,CCOC(=O)c1cc(C(=O)c2ccc(OC)c(OC)c2)n2c1ccc1ccc3cccnc3c12,78.6%
5,CCN(CC)CCOc1ccc2c(c1O)C(=O)c1ccccc1C2=O,100%
6,COc1cc(-c2nn(-c3cccc(NC(=O)NCCNC(=O)c4ccccc4)c3)cc2-c2ccncc2)ccc1Cl,34.2%
7,CN(C)CCN(Cc1ccccc1)c1ccc2ccccc2n1,109%
8,Nc1ccc(/C=N/Nc2ccnc3c(O)cccc23)c2cccnc12,61.8%
9,CCOC(=O)c1cc(C(=O)c2cc(OC)c(OC)c(OC)c2)n2ccc(-c3cc[n+](CC(=O)c4cc(OC)c(OC)c(OC)c4)cc3)cc12,107%
10,COc1ccc2nc(-c3ccc(Cl)cc3)cc(-c3nnc(SC/C(=N\O)c4ccccc4)n3-c3ccccc3)c2c1,96.2%
11,CCN(CC)CCNc1ccc(C)c2sc3cc(Cl)ccc3c(=O)c12,71.3%
12,C/C=C/CSC(C)(C)C(=O)NC,99.8%
13,CCOS(=O)(=O)c1c(C(C)C)cc(C(C)C)cc1C(C)C,97.8%
14,O=C(Nc1nc(-c2ccccc2)nc2c1sc(=S)n2-c1ccccc1)C(F)(F)F,97.2%
15,CCOC(=O)c1cc(C(=O)c2cc(OC)c(OC)c(OC)c2)n2ncc3ccccc3c12,94.5%
16,Cc1ccc(NCCN(C)CC(C)O)c2c(=O)c3ccccc3sc12 (stereo not given),86.4%
17,COc1cc(-c2nn(-c3cccc(NC(=O)NCCNS(=O)(=O)c4ccc(Cl)cc4)c3)cc2-c2ccncc2)ccc1Cl,29.8%
18,COc1cc(-c2nn(-c3cccc(NC(=O)CCN4CCN(c5ccccc5)CC4)c3)cc2-c2ccncc2)ccc1Cl,38.1%
19,O=S(=O)(O)c1cccc(Nc2ccc3ccccc3c2)c1,105%
20,CCCCCCCCCCOC(c1ccccc1)c1ccccc1,90.4%

row,Compound,growth
1,CC(=O)Nc1ccc2c(c1)C(=O)c1cccc(C(=O)O)c1-2,107%
2,Cc1ccc(NCCNCC(C)(C)O)c2c(=O)c3ccc(Cl)cc3sc12,71.8%
3,CN(C)CCOc1cccc(NC2=C(Cl)C(=O)C(Nc3cccc(OCCN(C)C)c3)=C(Cl)C2=O)c1,-92.3% (active)
4,CCOC(=O)c1cc(C(=O)c2ccc(Cl)cc2)n2ccc(-c3cc[n+](CC(=O)c4ccc(OC)cc4)cc3)cc12,96.4%
5,O=C1c2ccccc2C(=O)c2c1ccc(C(Br)Br)c2[N+](=O)[O-],46.8%
6,O=C(NCCNC(=O)c1ccc(F)cc1)Nc1ccc(-n2cc(-c3ccncc3)c(-c3ccc(Cl)c(O)c3)n2)cc1,11.8%
7,CCN(CC)CC(=O)N(CC)c1ccc(C)c(Cl)c1,105%
8,O=S(=O)(O)c1ccc(Cl)cc1,105%
9,CCNCC(=O)Nc1ccc(C(=O)OCC)cc1,104%
10,S=C(SSC(=S)N(c1ccccc1)c1ccccc1)N(c1ccccc1)c1ccccc1,118%
11,CC(C)CCN(CCC(C)C)CC(=O)Nc1ccc(S(=O)(=O)c2ccc(NC(=O)CN(CCC(C)C)CCC(C)C)cc2)cc1,83.1%
12,N#CCc1csc(Cc2ccccc2)n1,105%
13,CCOC(=O)c1cocc1C(=O)O,103%
14,CC(CN(C)C)Oc1ccc(OC(C)CN(C)C)c2c1C(=O)c1ccccc1C2=O (stereo not given),70.7%
15,Cc1ccc(S(=O)(=O)N(C)CCCCCC(=O)O)cc1,95.9%
16,Cc1ccc(NCCN(C)CC(C)O)c2c(=O)c3ccc(Cl)cc3sc12 (stereo not given),78.5%
17,O=C(Nc1cccc2c1CCCC2)c1cc2ccccc2cc1O,59.8%
18,COc1cc(OC)c2c(=O)c(O)c(-c3ccccc3)oc2c1,83.4%
19,O=C1c2ccccc2C(=O)c2c1ccc(C(Br)Br)c2Cl,66.6%
20,COc1cc(C)ccc1Oc1nc(Nc2ccc(N3CCOCC3)cc2)ncc1NC(=O)Nc1cc(C(F)(F)F)cc(C(F)(F)F)c1,80.7%
